Assay outcomes as filed in PubChem.
Hits are enriched below; roughly 10% of the tested compounds scored in any of these assays.
HP1b binding inh: blocks HP1-beta chromodomain binding to methylated histone tails | Potency, µM (titrated, usually from 114 µM), most hits filed as inhibitors | 0.56% of 390,000 active | AlphaScreen HP1-beta / biotin-H3K9me3 peptide binding; further: nearly all actives have a fitted effect of over 70% in size
Target sequence (P83916 whole entry, looked up): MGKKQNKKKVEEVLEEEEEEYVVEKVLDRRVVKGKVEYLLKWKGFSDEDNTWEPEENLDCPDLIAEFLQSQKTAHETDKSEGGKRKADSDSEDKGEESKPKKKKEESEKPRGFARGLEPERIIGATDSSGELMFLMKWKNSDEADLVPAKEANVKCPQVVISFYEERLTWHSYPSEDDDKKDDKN
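Compound inhibition of the preformed complex between 50 nM HP1-beta and 50 nM biotinylated H3K9me3 peptide was read by AlphaScreen. Buffer was PBS pH 7.4 with 0.01% Tween-20. Incubations ran 30 min at room temperature, with 10 ug/mL donor/acceptor beads.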
G9a block: G9a (human) methyltransferase inhibition; Potency, µM (series often up to 102 µM), actives largely listed as inhibitors; AID 504332; G9a H3K9 monomethylation, AlphaScreen, 2 h; 8.8% of 350,000 active; further: nearly all actives have a fitted effect of over 75% in size
Target sequence (Q96KQ7 913-1193 limits assumed): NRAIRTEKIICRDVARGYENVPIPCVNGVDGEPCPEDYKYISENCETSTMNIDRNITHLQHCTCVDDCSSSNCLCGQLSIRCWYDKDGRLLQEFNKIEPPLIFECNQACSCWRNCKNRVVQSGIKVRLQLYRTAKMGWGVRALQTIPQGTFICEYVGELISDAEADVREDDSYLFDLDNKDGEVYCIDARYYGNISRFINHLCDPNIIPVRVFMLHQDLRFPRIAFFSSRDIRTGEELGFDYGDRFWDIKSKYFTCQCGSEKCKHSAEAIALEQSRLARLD
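Readings reflect AlphaScreen signal from monomethyl-H3K9 antibody detection. HMT at 20 nM; substrate b-H3K9 500 nM; cofactor SAM 20 uM; 2 h RT reaction; compounds tested as titrations in qHTS with 15 min preincubation.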
Six1-Eya2 inh: blocks human Six1 binding to Eya2 | Q15475+O00167 | activity change, % (test concentration not listed) | AID 651725 | AlphaScreen GST-Six1/His-Eya2 binding, biochemical; stronger effect = lower value | 0.56% of 360,000 active; in the data active means activity change below about -65%; inconclusive means mostly about -30% to -63%
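AlphaScreen luminescence read after one hour at 37 °C in darkness. Pin-transferred compounds met GST-Six1 and His-Eya2 protein (5X stock 250 nM/500 nM) plus glutathione donor and Ni-chelate acceptor beads (5X, 50 ug/mL).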
BAZ2B block: BAZ2B (human) inhibition; 4.4% of 360,000 active; AlphaScreen BAZ2B-H3K14Ac peptide displacement; Potency, µM (series often up to 114 µM), hits mostly inhibitors; AID 504333; Q9UIF8; further: nearly all actives have a fitted effect of over 60% in size
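Multi-concentration screen (max 110 uM) measuring displacement of acetylated histone H3 peptide from BAZ2B by AlphaScreen, using 50 nM protein, 50 nM peptide and 10 ug/mL streptavidin donor plus Ni-chelate acceptor beads.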
CtBP-E1A blk: inhibitors of CtBP/E1A interaction; AlphaScreen GST-E1A/His-CtBP binding, 1536-well; stronger effect = lower value; activity change, % (no concentration beside the values); 0.49% of 340,000 active; AID 651724; in the data active means activity change below about -65%; inconclusive means mostly about -30% to -63%
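Homogeneous bead-based format: GST-tagged E1A captured on glutathione donor beads, His-tagged CtBP on nickel acceptor beads; compounds precede bead addition by 2 h at 37 °C.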
JMJD2A Tudor: JMJD2A Tudor domain (human) inhibition; O75164; AlphaScreen JMJD2A-Tudor / H3K4me3 peptide binding; Potency, µM (highest dose often 114 µM), most hits filed as inhibitors; 4.4% of 390,000 active; AID 504339; further: nearly all actives have a fitted effect of over 50% in size
Of the large screens only hits and unclear results are named; the others gave an inactive call. Unless noted, the call rests on the fitted dose curve; in most records, active means well fitted inhibition curve with a large enough effect; inconclusive means small, poorly fitted or top-dose-only effect; inactive means no such curve, though single readings can be large or run the other way.

Cn1c(=O)c2[nH]c(CN(Cc3ccccc3)Cc3ccccc3)nc2n(C)c1=O	none
COc1cccc(CN2CCN(Cc3ccc4c(NC(C)=O)cccc4n3)CC2CCO)c1 (configuration not stated)	G9a block 50µM, JMJD2A Tudor 22µM
O=C1CCSC2(C(=O)N(Cc3ccc(F)cc3)c3ccccc32)N1c1ccc(Cl)cc1 (configuration not stated)	G9a block inconclusive (no result: Six1-Eya2 inh, CtBP-E1A blk)
CC1C2=C(CC(C)(C)CC2=O)NC2=C1C(=O)CC(C)(C)C2	none
COc1ccccc1C(CNC(=O)c1cccc(S(=O)(=O)N2c3ccccc3CC2C)c1)N(C)C (configuration not stated)	none (no result: G9a block, BAZ2B block)
CCN=c1scc(-c2ccc3c(c2)NC(=O)CO3)n1N=C1CCCC1	HP1b binding inh inconclusive, G9a block inconclusive, BAZ2B block 50.1µM, JMJD2A Tudor inconclusive
O=C1C(N2CCOCC2)=C(n2nnc3ccccc32)C(=O)c2ccccc21	HP1b binding inh inconclusive, G9a block 40µM, BAZ2B block 10µM
CCCCOc1ccc(CN2CCC(O)CC2)cc1	BAZ2B block inconclusive, JMJD2A Tudor 2.8µM (no result: G9a block)
CC(=O)c1ccc(NC(=O)CSc2ccc3nnc(-c4ccccn4)n3n2)cc1	CtBP-E1A blk inconclusive, JMJD2A Tudor 31.6µM
COc1ccc(-c2nnc(SCCC(=O)O)n2-c2ccccc2)cc1	G9a block inconclusive, JMJD2A Tudor 40µM
CSc1nnc(N2C(=O)C(O)=C(C(=O)c3ccco3)C2c2ccccc2)s1 (configuration not stated)	G9a block 40µM, BAZ2B block inconclusive, JMJD2A Tudor inconclusive (no result: CtBP-E1A blk)
CCCCCCCCc1nc(=S)[nH][nH]1	HP1b binding inh inconclusive, G9a block 0.891µM, JMJD2A Tudor inconclusive
N#CCN1C(=O)C(=O)N(Cc2cccc(Cl)c2)C1=O	none
COc1ccc(S(=O)(=O)CC(=O)c2cc3cc(Br)ccc3oc2=O)cc1	G9a block 25.1µM, BAZ2B block 44.7µM, JMJD2A Tudor inconclusive (no result: CtBP-E1A blk)
COc1ccc(S(=O)(=O)NCCSCc2ccco2)cc1OC	BAZ2B block 56µM
CC(=O)Nc1ccc(NC(=O)c2c(-c3ccccc3Cl)noc2C)cc1	none
Cc1ccc2c(c1)c1c(c(=O)n(-c3ccccc3)c(=O)n1CC(=O)c1ccc(F)cc1)n2C	none (no result: Six1-Eya2 inh, CtBP-E1A blk)
CC1(C)Cc2c(sc3ncn4c(=S)[nH]nc4c23)CO1	HP1b binding inh inconclusive, G9a block 3.16µM, JMJD2A Tudor inconclusive
C(/C=C/c1ccccc1)=N/N1CCN(c2ccccc2)CC1	G9a block inconclusive
COc1ccccc1OCCCCN1CCC(C)CC1	HP1b binding inh inconclusive, G9a block 25µM, BAZ2B block inconclusive, JMJD2A Tudor 13µM
O=C(NCC1OCCc2ccccc21)c1ccc(NC(=O)c2cccc(Br)c2)cc1 (configuration not stated)	G9a block inconclusive
O=CN1CCCN(C(=O)CC2C(=O)NCCN2Cc2cccc(Oc3ccccc3)c2)CC1 (configuration not stated)	G9a block 44.7µM
COCC(=O)NC(c1ccccc1)c1ccccc1	none
CC(C)OCC(O)CN1CCN(CC(O)COc2ccc3c(c2)OCO3)CC1 (configuration not stated)	none
COc1cccc(C(C2=C(O)CC(C)(C)CC2=O)C2C(=O)CC(C)(C)CC2=O)c1 (configuration not stated)	G9a block 44.7µM
Cc1ccc(C(=O)Nc2ccc3c(c2)N(C)C(=O)c2ccccc2S3)cc1F	none (no result: Six1-Eya2 inh, CtBP-E1A blk)
CCN(CC)C1CCN(C(=O)CCn2nnnc2CN2CCOCC2)C1 (configuration not stated)	none
CCC1CCCCN1CCCCOc1cccc(Cl)c1 (configuration not stated)	HP1b binding inh inconclusive, BAZ2B block inconclusive, JMJD2A Tudor 17.8µM
N#CCOC(=O)[C@H](Cc1ccccc1)N1C(=O)c2ccccc2C1=O	none (no result: CtBP-E1A blk)
O=C(Cn1cnc2ccccc21)c1ccccc1	none (no result: G9a block)
CSc1nnc(N2C(=O)C(O)=C(C(=O)c3ccco3)C2c2ccccc2F)s1 (configuration not stated)	JMJD2A Tudor 50µM
Cc1ccc(-c2nn(-c3ccccc3)cc2C2CC(c3cccs3)=NN2C(=O)CCCC(=O)O)cc1 (configuration not stated)	G9a block inconclusive, BAZ2B block 79µM, JMJD2A Tudor 71µM
CCC(O)c1cc2c(cc1NC(=O)c1cccc(Br)c1)OCCO2 (configuration not stated)	none (no result: Six1-Eya2 inh, CtBP-E1A blk)
CC1=C(C(=O)N(C)C)CC(CC(=O)NCc2ccco2)C(=O)N1Cc1ccccc1 (configuration not stated)	none (no result: HP1b binding inh, G9a block, BAZ2B block, JMJD2A Tudor)
O=C1N[C@@H](Cc2cnc[nH]2)C(=O)N2CCC[C@@H]12	G9a block 20µM, BAZ2B block inconclusive
COc1cc(/C=N/n2c(C3CCCCC3)n[nH]c2=S)cc(Br)c1O	G9a block 25µM, JMJD2A Tudor 13µM
C=CCn1c(Cc2nc3ccc(Cl)cc3[nH]2)n[nH]c1=S	G9a block inconclusive, Six1-Eya2 inh inconclusive, BAZ2B block inconclusive, JMJD2A Tudor inconclusive
Cc1cc(-c2ccccc2)nc(N/N=C/c2ccc(N(C)C)cc2)n1	HP1b binding inh inconclusive, JMJD2A Tudor 35.5µM (no result: G9a block, BAZ2B block, CtBP-E1A blk)
O=C(CNS(=O)(=O)c1c(Cl)cccc1Cl)OCC(=O)c1ccc[nH]1	BAZ2B block 79.4µM (no result: G9a block, CtBP-E1A blk)
OC(COc1ccc2c(c1)OCO2)CN1CCN(c2ccc(F)cc2)CC1 (configuration not stated)	G9a block 50µM, BAZ2B block inconclusive
O=C(O)c1cccc2c1C(=O)c1ccc(-c3ccc(Cl)c(C(F)(F)F)c3)cc1S2(=O)=O	BAZ2B block inconclusive, JMJD2A Tudor 79.4µM (no result: CtBP-E1A blk)
O=C(c1ccc(Cl)c(S(=O)(=O)N2CCOCC2)c1)N(Cc1nnc(-c2ccccc2Cl)o1)C1CC1	none
CCOc1nc(C#N)nc(N2CCOCC2)n1	none (no result: G9a block, Six1-Eya2 inh, BAZ2B block, CtBP-E1A blk)
O=C(COc1ccc(S(=O)(=O)NC2CCCCC2)cc1)N1CCN(c2cccc(Cl)c2)CC1	none
O=C(CNc1cccc2ccccc12)N/N=C/c1ccccn1	G9a block inconclusive
CCN(CC)CC(O)c1ccc2ccc3ccc(O)cc3c2c1 (configuration not stated)	none (no result: G9a block, BAZ2B block)
O=C1CS/C(=N/N=C/c2ccco2)N1Cc1ccc(F)cc1	G9a block inconclusive (no result: CtBP-E1A blk)
CC(=O)Nc1ccc2c(c1)C(=Nc1ccccc1)c1ccccc1-2	JMJD2A Tudor 35.5µM (no result: G9a block, BAZ2B block)
CCc1cc(C(=O)OC)c(NC(=O)CN2CCN(C(=O)C3CCCO3)CC2)s1 (configuration not stated)	none
CC1CCCN(CCC(=O)c2ccc(Br)cc2)C1 (configuration not stated)	G9a block inconclusive
CCCCOc1ccc(C(=O)NNC(=S)NC(=O)CC)cc1	G9a block 20µM, JMJD2A Tudor inconclusive
COc1cc(O)cc2c1[C@@H]1Oc3c(ccc(O)c3CC=C(C)C)[C@@H]1CO2	JMJD2A Tudor inconclusive (no result: G9a block, BAZ2B block)
Cc1ccc(NC(=O)CC2S/C(=N/N=C3/NC(=O)CS3)NC2=O)cc1 (configuration not stated)	G9a block inconclusive, Six1-Eya2 inh -75, BAZ2B block 56µM, JMJD2A Tudor inconclusive
CSc1nc(-c2ccco2)nn1C(=O)c1ccc(Cl)cc1	G9a block 79µM (no result: HP1b binding inh, Six1-Eya2 inh, CtBP-E1A blk, JMJD2A Tudor)
